TIM10 inh: inhibits growth of TIM10 yeast strain; inhibition, % at 10 µM; S. cerevisiae TIM10 strain growth, BacTiter-Glo luminescence, 24 h; hit rate 1.4% among 330,000;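 active = inhibition of 40% or more at the single tested concentration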;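 also: wild-type TIM10 isogenic control strain grown at permissive 25 °C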
tim23-1 inh: tim23-1 yeast growth inhibition; S. cerevisiae tim23-1 growth, BacTiter-Glo luminescence, 24 h; inhibition, % at 20 µM; hit rate 1.3% among 330,000;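 active = growth inhibition of the mutant yeast at or above 50%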;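 also: temperature-sensitive mutant grown at 25 °C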
tim10-1 inh: tim10-1 yeast growth inhibition; S. cerevisiae tim10-1 ts strain growth, BacTiter-Glo, 24 h; inhibition, % at 20 µM; hit rate 2.2% among 330,000; AID 463190;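 active = inhibition of at least 40%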;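 also: mutant grown at 25 °C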
NALP1 inh: blocks the NALP1 inflammasome reconstituted in yeast; AID 2071; S. cerevisiae NALP1/ASC/caspase-1 growth, X-gal OD620, 72 h; inhibition, % at 10 µM; hit rate 0.61% among 280,000; in the data active = inhibition mostly above about 24%, no sharp cut-off; inactive = mostly below about 32%
NLRP3 yeast inh: blocks the NALP3 inflammasome reconstituted in yeast; inhibition, % at 10 µM; AID 2825; hit rate 0.39% among 330,000; Yeast reconstituted NLRP3/ASC/caspase-1, beta-gal luminescence, 24 h;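 active = inhibition of 50% or more; inactive = inhibition below 50%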
V-ATPase pH: yeast V-ATPase proton transport regulation by pHLuorin | S. cerevisiae, pHLuorin cytosolic pH fluorescence | AID 504577 | hit rate 0.37% among 350,000 | response, % at 10 µM; in the data active = response mostly above about 7.3%, no sharp cut-off; inactive = mostly below about 5.4%; also: actives read high
NALP3 confirm: confirmation of NALP3 inhibitors in yeast | shares compounds with NLRP3 yeast inh | yeast expressing human NALP3, luminescence | inhibition, % at 10 µM | hit rate 81% among 1,300; in the data active = inhibition above about 48%
Casp1-ASC yeast: caspase-1-ASC yeast counter-screen hit. shares compounds with NLRP3 yeast inh. yeast expressing Caspase-1-ASC, luminescence counter screen. inhibition, % at 10 µM. hit rate 66% among 1,000
NALP3 retest: retest-confirmed inhibitor of NALP3 in yeast; shares compounds with NLRP3 yeast inh; hit rate 53% among 1,000; inhibition, % at 10 µM; yeast expressing human NALP3, luminescence read-out; AID 488794
Of the large screens only hits and unclear results are named; the others gave an inactive call (follow-up assays come after a bar, where shown). Rows were chosen to be rich in hits. Some 4.2% of all compounds tested hit in one or more screens of this group. Rule as the data show it, unless noted: active = inhibition above about 50%; inactive = the rest.

CCOc1ccc(N2C(=O)/C(=C/c3ccccn3)SC2=S)cc1	none (no result: V-ATPase pH)
Cc1ccc(/C=C2\SC(=S)N(c3cccnc3)C2=O)cc1	NLRP3 yeast inh 54 | NALP3 confirm inactive
Cc1nc(-c2cccnc2)sc1C(=O)Nc1ccc(C(F)(F)F)cc1	none (no result: V-ATPase pH)
O=C1Nc2ccccc2S/C1=C/c1cccs1	NLRP3 yeast inh 65 (no result: NALP1 inh) | NALP3 confirm inactive
C[C@@H]1OC(Nc2ccc(N=Nc3ccccc3)cc2)[C@H](O)[C@H](O)[C@H]1O (stereo partly specified)	none
Cc1c(C(=O)NCCC2=CCCCC2)oc2ccc(S(=O)(=O)N3CCOCC3)cc12	NLRP3 yeast inh 58 | NALP3 confirm 62 | Casp1-ASC yeast 55 | NALP3 retest inactive
c1cn2c(Nc3ccc4c(c3)OCCO4)c(-c3ccc(N4CCOCC4)cc3)nc2cn1	none (no result: NALP1 inh)
Cc1c(N=Cc2nc3ccccc3n2C)c(=O)n(-c2ccccc2)n1C	none
O=C(Cc1ccccc1)NCC(=O)OCC(=O)c1ccc(F)cc1	none
COc1cccc2cc(C(C)=O)oc12	none
O=C(Nc1ccc(Br)cn1)c1cccc2ccccc12	NLRP3 yeast inh 52 (no result: NALP1 inh) | NALP3 confirm inactive
CCN(CC)S(=O)(=O)c1cc(C)c(C)cc1Br	NLRP3 yeast inh 58 | NALP3 confirm 54 | Casp1-ASC yeast 53 | NALP3 retest inactive
COc1cc2c(cc1OC)C(c1cccs1)NCC2 (stereo unspecified)	none
C=CCN1C=C/C(=C\C=C(C#N)C#N)c2ccccc21	none
O=C(Nc1cccc(Cl)c1)c1cc(-c2ccco2)on1	NLRP3 yeast inh 59 | NALP3 confirm 74 | Casp1-ASC yeast 63 | NALP3 retest inactive
CC(C)C(NC(=S)NCc1ccccc1)C(=O)O (stereo unspecified)	none
Cc1ccccc1C(=O)O/N=C/c1c(N2CCOCC2)n(C)c2ccccc12	NLRP3 yeast inh 66.1 | NALP3 confirm 82.7 | Casp1-ASC yeast 91.8 | NALP3 retest 78.8
C=CCc1ccc(OCCn2nnc3ccccc32)c(OC)c1	NLRP3 yeast inh 53.1 | NALP3 confirm 63.2 | Casp1-ASC yeast 50.2 | NALP3 retest inactive
O=C(NC(=S)Nc1ccccc1)c1cc(-c2ccccc2)nc2ccccc12	none
O=C1/C(=C/c2cccnc2)SC(=S)N1CCc1ccccc1	NLRP3 yeast inh 50 | NALP3 confirm inactive
COc1ccccc1NC1SC(=O)N(c2ccccc2)C1=O (stereo unspecified)	none
CCCCC1CC1C(=O)Nc1ncc2c(n1)CC(C)(C)CC2=O (stereo unspecified)	none
CC(C(=O)NCCC1=CCCCC1)c1ccc([N+](=O)[O-])cc1 (stereo unspecified)	NLRP3 yeast inh 51 | NALP3 confirm 61 | Casp1-ASC yeast inactive | NALP3 retest inactive
O=S(=O)(c1ccc(Cl)cc1)c1snnc1-c1ccccc1	NLRP3 yeast inh 61 | NALP3 confirm 72 | Casp1-ASC yeast 74 | NALP3 retest 66
CCOC(=O)Cc1csc(NC(=O)c2cc(C)c(C)s2)n1	NLRP3 yeast inh 65 (no result: NALP1 inh) | NALP3 confirm 60 | Casp1-ASC yeast 79 | NALP3 retest 63
COc1ccc(CCNc2c(C=O)c(=O)[nH]c3ccccc23)cc1OC	none
COc1cc(-c2nc3ccccn3c2/N=C/c2ccccc2)ccc1O	none
O=C1/C(=C/c2ccccn2)SC(=S)N1c1cccc(O)c1	NLRP3 yeast inh 81 (no result: NALP1 inh) | NALP3 confirm 74 | Casp1-ASC yeast 80 | NALP3 retest 51
CCNC(=O)COC(=O)c1csc2c1CCCC2	NLRP3 yeast inh 56 | NALP3 confirm inactive
O=C(Nc1ccc(Cl)cc1)Nc1ccc(Cl)c(Cl)c1	NLRP3 yeast inh 72 (no result: NALP1 inh, V-ATPase pH) | NALP3 confirm 72 | Casp1-ASC yeast inactive | NALP3 retest inactive
COc1cc(C=O)ccc1OCCSc1ccc(C)cc1	none (no result: NALP1 inh)
COC(=O)c1c(NC(NC(=O)C(C)C)C(Cl)(Cl)Cl)sc2c1CCCC2 (stereo unspecified)	none
Cc1cc(C)nc(N/N=C/c2ccccc2OCc2ccc(Br)cc2)n1	none
Cc1cc(C)cc(NC(=O)N2CCc3ccccc3C2)c1	NLRP3 yeast inh 53 | NALP3 confirm 64 | Casp1-ASC yeast inactive | NALP3 retest inactive
COc1ccc(C)cc1NCc1ccc(OC)c(C)c1OC	none
CCOc1ccc(CSCCNC(=S)Nc2ccc(OC)cc2)cc1	NLRP3 yeast inh 67.9 | NALP3 confirm 64.5 | Casp1-ASC yeast inactive | NALP3 retest inactive
COc1ccc(CSCCN)cc1Cl	NLRP3 yeast inh 67.6 | NALP3 confirm 69.5 | Casp1-ASC yeast 70.6 | NALP3 retest 73.2
Nc1nc(-c2ccccc2)c(N=Nc2cccc3ccccc23)s1	none
COc1ccc(C2C(C#N)=C(SC)NC3=C2C(=O)CC(C)(C)C3)cc1 (stereo unspecified)	none
CCOc1ccc(NC(=O)c2csc3c2CCCC3)cc1	NLRP3 yeast inh 52 | NALP3 confirm inactive
Cc1[nH]c2ccccc2c1/C=N/NC(=O)c1cc(C(C)(C)C)[nH]n1	none (no result: NALP1 inh)
CSc1nc(C(=O)N2CCCC(N3CCN(c4ccccc4C)CC3)C2)cs1 (stereo unspecified)	none
CCOC(=O)Cc1csc(NC(=O)c2ccc(Cl)s2)n1	NLRP3 yeast inh 63 | NALP3 confirm 73 | Casp1-ASC yeast 75 | NALP3 retest 71
CC(=O)Oc1ccccc1C(=O)Nc1ccccc1	NLRP3 yeast inh 52 (no result: NALP1 inh) | NALP3 confirm 68 | Casp1-ASC yeast inactive | NALP3 retest inactive
CCCCCCCCNc1ncnc2ccccc12	NLRP3 yeast inh 81.6 | NALP3 confirm 76.3 | Casp1-ASC yeast 79.8 | NALP3 retest 78.8
CSc1nc2ccc(S(=O)(=O)N3CCCCC3)cc2s1	NLRP3 yeast inh 63 | NALP3 confirm 82 | Casp1-ASC yeast inactive | NALP3 retest inactive
CCOc1ncccc1C(=O)Nc1ccc(C)c(S(=O)(=O)N2CCCCCC2)c1	none (no result: NALP1 inh)
N#C/C(=N\Nc1ccc(S(=O)(=O)N2CCc3ccccc32)cc1)C(N)=S	none
CCN(CC)CCN(C(=O)c1ccc(Br)s1)c1nc2cc3c(cc2s1)OCCO3	none
O=C1CNC(=S)N1c1nc2ccccc2s1	NLRP3 yeast inh 54 (no result: NALP1 inh) | NALP3 confirm 62 | Casp1-ASC yeast 54 | NALP3 retest 59
CCOc1ccc(CCNC(=O)COC(=O)COc2ccc(Cl)cc2)cc1OCC	none (no result: NALP1 inh)
CCOC(=O)N1CCN(C(=O)CCc2ccc(S(=O)(=O)NC(C)C)cc2)CC1	none
CCCC1CCC(c2ccc(OCC)cc2)=CC1=O (stereo unspecified)	NLRP3 yeast inh 52 | NALP3 confirm 62 | Casp1-ASC yeast inactive | NALP3 retest inactive
O=C(COc1ccc(Cl)cc1)Nc1cccc(-c2ccc(N3CCOCC3)nn2)c1	NLRP3 yeast inh 61 (no result: NALP1 inh) | NALP3 confirm 75 | Casp1-ASC yeast inactive | NALP3 retest inactive
CCOC(=O)N1CCN(C(=O)CCS(=O)(=O)c2ccc3c(c2)CC(C)N3C(=O)CC)CC1 (stereo unspecified)	none
O=C1NC[C@H](c2ccccc2)N(CCc2cc(C(F)(F)F)cc(C(F)(F)F)c2)C1=O	none (no result: NALP1 inh)
